# Legend:
# Test in all cases: DAPPL (digital affinity profiling via proximity ligation, sequencing); 10 mM Tris-HCl pH 7.5, 50 mM NaCl, 1 mM DTT, 4% glycerol, room temperature, 30 min; GST-TFs on glutathione beads, 16-mer random dsDNA library, 0.1% formaldehyde crosslink after washing; high values mean tight binding
# FLI1 = molecular target: T1, FLI1 (Homo sapiens, UniProt Q01543 1-452); settings: protein: recombinant; tags: N-terminal GST; dsDNA, one strand shown
# T1 sequence: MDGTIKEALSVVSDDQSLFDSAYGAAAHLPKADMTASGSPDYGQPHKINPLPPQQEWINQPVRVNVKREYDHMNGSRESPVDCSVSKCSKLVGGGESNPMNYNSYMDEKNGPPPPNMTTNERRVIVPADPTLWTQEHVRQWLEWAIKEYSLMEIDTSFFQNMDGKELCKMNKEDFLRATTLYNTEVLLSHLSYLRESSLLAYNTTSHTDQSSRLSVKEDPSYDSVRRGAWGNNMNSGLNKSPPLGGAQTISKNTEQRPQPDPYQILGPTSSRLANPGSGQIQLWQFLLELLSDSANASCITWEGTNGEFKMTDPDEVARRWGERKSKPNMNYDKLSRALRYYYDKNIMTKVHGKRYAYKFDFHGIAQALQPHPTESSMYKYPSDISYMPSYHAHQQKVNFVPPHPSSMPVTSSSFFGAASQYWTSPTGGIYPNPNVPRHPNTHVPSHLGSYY
# Outline: (§1)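 Each value of binding signal is a hexamer's read frequency for a factor divided by the same hexamer's frequency in the tag-only sample. Barcoded, bead-captured GST fusions of human transcription factors made in yeast were pooled with that sample and incubated with 200 nmole of a random double-stranded 16-mer DNA library in Tris/NaCl/DTT/glycerol buffer at room temperature for 30 min. Washing, 0.1% formaldehyde crosslinking, proximity ligation, PCR and Illumina NextSeq500 sequencing followed.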
# ELK1 = molecular target: T2, ELK1 (Homo sapiens, UniProt P19419 1-428); settings: protein: recombinant; tags: N-terminal GST; dsDNA, one strand shown
# T2 sequence: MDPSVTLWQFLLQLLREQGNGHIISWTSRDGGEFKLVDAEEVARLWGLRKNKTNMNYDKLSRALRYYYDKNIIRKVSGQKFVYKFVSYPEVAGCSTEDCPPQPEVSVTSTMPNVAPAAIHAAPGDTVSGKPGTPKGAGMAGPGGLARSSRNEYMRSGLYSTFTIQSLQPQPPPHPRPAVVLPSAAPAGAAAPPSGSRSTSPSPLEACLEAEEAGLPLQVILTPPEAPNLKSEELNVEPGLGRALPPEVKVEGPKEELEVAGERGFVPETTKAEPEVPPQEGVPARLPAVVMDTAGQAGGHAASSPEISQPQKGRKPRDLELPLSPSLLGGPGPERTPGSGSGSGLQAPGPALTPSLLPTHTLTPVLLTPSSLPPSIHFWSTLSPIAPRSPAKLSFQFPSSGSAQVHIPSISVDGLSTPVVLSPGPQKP
# Outline: as §1
# GABPA = molecular target: T3, GABPA (Homo sapiens, UniProt Q06546 1-454); settings: protein: recombinant; tags: N-terminal GST; dsDNA, one strand shown
# T3 sequence: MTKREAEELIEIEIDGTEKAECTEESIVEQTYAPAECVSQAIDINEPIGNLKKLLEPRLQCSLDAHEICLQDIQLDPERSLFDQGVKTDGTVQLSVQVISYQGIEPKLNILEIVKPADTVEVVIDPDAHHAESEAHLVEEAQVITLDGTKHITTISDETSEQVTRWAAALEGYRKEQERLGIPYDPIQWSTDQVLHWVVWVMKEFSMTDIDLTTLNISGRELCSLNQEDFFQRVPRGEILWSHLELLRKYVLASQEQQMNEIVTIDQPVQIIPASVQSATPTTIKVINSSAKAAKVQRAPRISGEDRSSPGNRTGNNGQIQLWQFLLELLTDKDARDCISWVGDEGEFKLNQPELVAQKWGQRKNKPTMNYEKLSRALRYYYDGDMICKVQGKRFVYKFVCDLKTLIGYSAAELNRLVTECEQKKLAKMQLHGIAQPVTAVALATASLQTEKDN
# Outline: as §1
# ERG = molecular target: T4, ERG (Homo sapiens, UniProt P11308 1-479); settings: protein: recombinant; tags: N-terminal GST; dsDNA, one strand shown
# T4 sequence: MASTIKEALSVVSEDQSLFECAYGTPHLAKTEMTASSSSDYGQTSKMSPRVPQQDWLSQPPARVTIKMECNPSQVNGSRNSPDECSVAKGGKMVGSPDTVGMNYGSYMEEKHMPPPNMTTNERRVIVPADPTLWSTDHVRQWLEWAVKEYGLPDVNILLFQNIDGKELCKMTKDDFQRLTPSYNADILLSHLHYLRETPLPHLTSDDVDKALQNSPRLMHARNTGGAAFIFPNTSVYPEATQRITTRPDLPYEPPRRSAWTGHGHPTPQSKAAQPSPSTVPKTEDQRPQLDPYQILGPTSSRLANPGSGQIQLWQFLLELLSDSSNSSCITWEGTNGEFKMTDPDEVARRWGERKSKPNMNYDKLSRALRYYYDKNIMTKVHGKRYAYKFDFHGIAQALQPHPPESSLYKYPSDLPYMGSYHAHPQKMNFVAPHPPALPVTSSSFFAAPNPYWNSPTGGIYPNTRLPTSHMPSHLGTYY
# Outline: as §1
# ELF1 = ELF1 (Homo sapiens, UniProt P32519 1-619); settings: protein: recombinant; tags: N-terminal GST; dsDNA, one strand shown
# Outline: as §1
# EHF = molecular target: T5, EHF (Homo sapiens, UniProt Q9NZC4 1-300); settings: protein: recombinant; tags: N-terminal GST; dsDNA, one strand shown
# T5 sequence: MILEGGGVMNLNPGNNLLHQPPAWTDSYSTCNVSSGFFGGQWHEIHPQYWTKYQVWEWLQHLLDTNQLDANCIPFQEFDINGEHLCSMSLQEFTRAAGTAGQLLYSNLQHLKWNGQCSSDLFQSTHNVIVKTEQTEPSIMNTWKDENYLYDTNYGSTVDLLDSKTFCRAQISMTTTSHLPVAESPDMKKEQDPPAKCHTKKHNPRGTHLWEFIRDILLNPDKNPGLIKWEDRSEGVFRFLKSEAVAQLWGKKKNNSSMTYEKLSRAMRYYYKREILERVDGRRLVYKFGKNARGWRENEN
# Outline: as §1
# SPI1 = SPI1 (Homo sapiens, UniProt P17947 1-270); settings: protein: recombinant; tags: N-terminal GST; dsDNA, one strand shown
# Outline: as §1
# SPIB = SPIB (Homo sapiens, UniProt Q01892 1-262); settings: protein: recombinant; tags: N-terminal GST; dsDNA, one strand shown
# Outline: as §1
# ELK3 = molecular target: T6, ELK3 (Homo sapiens, UniProt P41970 1-407); settings: protein: recombinant; tags: N-terminal GST; dsDNA, one strand shown
# T6 sequence: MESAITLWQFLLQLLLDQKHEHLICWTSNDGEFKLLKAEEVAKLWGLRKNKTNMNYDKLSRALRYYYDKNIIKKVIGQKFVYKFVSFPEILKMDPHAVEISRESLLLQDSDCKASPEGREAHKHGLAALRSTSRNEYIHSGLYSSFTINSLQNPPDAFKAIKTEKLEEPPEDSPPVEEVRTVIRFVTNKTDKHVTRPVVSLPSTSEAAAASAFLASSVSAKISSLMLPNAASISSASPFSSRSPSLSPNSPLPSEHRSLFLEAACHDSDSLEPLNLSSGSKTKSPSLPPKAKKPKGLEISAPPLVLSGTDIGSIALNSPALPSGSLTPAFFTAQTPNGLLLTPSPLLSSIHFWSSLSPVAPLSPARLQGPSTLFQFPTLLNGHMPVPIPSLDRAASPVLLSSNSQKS
# Outline: as §1
# FEV = molecular target: T7, FEV (Homo sapiens, UniProt Q99581 1-238); settings: protein: recombinant; tags: N-terminal GST; dsDNA, one strand shown
# T7 sequence: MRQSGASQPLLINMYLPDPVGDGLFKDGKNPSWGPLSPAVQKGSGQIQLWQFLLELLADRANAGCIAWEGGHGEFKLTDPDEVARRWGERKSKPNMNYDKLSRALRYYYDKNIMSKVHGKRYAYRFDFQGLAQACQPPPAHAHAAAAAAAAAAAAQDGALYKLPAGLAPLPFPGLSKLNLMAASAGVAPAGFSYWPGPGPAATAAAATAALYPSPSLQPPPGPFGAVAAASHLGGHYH
# Outline: as §1
# ETV5 = ETV5 (Homo sapiens, UniProt P41161 1-510); settings: protein: recombinant; tags: N-terminal GST; dsDNA, one strand shown
# Outline: as §1
# HSF1 = HSF1 (Homo sapiens, UniProt Q00613 1-529); settings: protein: recombinant; tags: N-terminal GST; chain copies: 3; dsDNA, one strand shown
# Outline: as §1
# SPIC = molecular target: T8, SPIC (Homo sapiens, UniProt Q8N5J4 1-248); settings: protein: recombinant; tags: N-terminal GST; dsDNA, one strand shown
# T8 sequence: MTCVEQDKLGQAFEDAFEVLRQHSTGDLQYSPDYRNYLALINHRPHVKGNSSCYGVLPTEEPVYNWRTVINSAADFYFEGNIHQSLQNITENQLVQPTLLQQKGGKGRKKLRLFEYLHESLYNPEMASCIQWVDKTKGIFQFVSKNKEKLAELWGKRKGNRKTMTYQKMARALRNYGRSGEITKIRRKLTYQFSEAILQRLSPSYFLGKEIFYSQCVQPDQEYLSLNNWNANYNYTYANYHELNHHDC
# Outline: as §1
# ELF4 = ELF4 (Homo sapiens, UniProt Q99607 1-663); settings: protein: recombinant; tags: N-terminal GST; dsDNA, one strand shown
# Outline: as §1
# ELK4 = molecular target: T9, ELK4 (Homo sapiens, UniProt P28324-2 1-405); settings: protein: recombinant; tags: N-terminal GST; dsDNA, one strand shown
# T9 sequence: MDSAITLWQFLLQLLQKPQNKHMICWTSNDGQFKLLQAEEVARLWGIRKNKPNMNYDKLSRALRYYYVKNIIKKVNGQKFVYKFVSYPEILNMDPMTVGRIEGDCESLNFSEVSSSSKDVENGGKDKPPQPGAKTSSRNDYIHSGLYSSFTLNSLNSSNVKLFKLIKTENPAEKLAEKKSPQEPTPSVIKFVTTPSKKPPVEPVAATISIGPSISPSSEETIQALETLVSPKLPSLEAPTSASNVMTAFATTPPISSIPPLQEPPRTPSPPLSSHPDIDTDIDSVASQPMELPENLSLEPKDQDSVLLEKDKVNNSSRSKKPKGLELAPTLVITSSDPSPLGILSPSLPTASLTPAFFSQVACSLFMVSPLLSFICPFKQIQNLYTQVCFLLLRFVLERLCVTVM
# Outline: as §1
# ETV2 = molecular target: T10, ETV2 (Homo sapiens, UniProt O00321 1-342); settings: protein: recombinant; tags: N-terminal GST; dsDNA, one strand shown
# T10 sequence: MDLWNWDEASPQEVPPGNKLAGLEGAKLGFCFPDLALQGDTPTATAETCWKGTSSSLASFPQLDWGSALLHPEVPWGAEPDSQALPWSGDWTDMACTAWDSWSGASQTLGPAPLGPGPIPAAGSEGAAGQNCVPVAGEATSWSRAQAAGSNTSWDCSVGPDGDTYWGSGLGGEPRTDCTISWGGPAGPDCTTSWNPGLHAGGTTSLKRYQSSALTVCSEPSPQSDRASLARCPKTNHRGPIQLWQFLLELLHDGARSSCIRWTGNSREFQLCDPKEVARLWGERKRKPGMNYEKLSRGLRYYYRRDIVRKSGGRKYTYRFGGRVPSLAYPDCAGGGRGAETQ
# Outline: as §1
# ELF3 = molecular target: T11, ELF3 (Homo sapiens, UniProt P78545 1-371); settings: protein: recombinant; tags: N-terminal GST; dsDNA, one strand shown
# T11 sequence: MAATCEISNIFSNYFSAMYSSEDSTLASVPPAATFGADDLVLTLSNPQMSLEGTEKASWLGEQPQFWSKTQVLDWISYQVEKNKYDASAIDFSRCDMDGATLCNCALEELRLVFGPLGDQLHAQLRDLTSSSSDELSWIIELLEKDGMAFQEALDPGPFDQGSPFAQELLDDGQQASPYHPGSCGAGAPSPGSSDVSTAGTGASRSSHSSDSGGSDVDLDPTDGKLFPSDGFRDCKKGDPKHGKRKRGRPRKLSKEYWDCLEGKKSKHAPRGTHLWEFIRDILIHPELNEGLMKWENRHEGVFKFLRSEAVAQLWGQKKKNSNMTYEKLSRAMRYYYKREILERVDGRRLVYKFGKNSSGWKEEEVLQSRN
# Outline: as §1
# CRX = CRX (Homo sapiens, UniProt O43186 1-299); settings: protein: recombinant; tags: N-terminal GST; dsDNA, one strand shown
# Outline: as §1
# ETV1 = ETV1 (Homo sapiens, UniProt P50549 1-477); settings: protein: recombinant; tags: N-terminal GST; dsDNA, one strand shown
# Outline: as §1
# Sequence of ETV1 (P50549 whole entry): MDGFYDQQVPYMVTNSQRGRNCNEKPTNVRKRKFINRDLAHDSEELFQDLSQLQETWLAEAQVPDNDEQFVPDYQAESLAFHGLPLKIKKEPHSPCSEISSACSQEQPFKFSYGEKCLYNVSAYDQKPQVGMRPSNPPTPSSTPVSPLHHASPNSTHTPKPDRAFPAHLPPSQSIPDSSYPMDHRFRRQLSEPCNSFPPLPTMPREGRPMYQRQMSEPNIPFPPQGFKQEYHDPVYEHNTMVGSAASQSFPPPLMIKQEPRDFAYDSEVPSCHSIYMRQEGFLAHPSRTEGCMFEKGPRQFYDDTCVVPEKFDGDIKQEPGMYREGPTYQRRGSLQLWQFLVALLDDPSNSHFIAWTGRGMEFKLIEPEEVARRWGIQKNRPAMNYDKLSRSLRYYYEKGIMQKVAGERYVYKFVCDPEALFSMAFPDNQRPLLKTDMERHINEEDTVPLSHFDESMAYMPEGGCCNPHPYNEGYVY
# Sequence of CRX (O43186 whole entry): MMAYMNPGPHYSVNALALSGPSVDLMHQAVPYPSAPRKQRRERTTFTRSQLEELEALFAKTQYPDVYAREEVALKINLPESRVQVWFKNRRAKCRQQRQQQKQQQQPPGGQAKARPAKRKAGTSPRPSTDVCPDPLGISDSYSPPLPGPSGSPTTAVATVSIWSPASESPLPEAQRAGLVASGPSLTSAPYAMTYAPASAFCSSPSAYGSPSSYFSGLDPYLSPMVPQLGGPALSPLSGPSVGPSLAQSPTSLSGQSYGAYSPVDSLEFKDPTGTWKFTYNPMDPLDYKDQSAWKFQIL
# Sequence of HSF1 (Q00613 whole entry): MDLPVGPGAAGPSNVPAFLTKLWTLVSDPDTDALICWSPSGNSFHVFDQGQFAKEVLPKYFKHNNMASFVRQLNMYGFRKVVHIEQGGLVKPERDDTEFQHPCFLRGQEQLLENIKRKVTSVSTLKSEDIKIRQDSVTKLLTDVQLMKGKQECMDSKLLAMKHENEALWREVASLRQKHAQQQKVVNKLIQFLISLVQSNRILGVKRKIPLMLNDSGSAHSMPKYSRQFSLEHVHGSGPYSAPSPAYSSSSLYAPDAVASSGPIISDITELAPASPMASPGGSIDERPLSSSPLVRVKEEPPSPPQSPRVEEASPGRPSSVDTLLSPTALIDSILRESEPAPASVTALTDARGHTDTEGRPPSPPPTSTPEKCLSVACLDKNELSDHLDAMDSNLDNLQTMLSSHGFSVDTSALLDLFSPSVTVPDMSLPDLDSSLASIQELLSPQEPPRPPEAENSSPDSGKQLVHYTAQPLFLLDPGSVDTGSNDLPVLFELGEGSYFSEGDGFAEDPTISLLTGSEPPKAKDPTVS
# Sequence of ELF1 (P32519 whole entry): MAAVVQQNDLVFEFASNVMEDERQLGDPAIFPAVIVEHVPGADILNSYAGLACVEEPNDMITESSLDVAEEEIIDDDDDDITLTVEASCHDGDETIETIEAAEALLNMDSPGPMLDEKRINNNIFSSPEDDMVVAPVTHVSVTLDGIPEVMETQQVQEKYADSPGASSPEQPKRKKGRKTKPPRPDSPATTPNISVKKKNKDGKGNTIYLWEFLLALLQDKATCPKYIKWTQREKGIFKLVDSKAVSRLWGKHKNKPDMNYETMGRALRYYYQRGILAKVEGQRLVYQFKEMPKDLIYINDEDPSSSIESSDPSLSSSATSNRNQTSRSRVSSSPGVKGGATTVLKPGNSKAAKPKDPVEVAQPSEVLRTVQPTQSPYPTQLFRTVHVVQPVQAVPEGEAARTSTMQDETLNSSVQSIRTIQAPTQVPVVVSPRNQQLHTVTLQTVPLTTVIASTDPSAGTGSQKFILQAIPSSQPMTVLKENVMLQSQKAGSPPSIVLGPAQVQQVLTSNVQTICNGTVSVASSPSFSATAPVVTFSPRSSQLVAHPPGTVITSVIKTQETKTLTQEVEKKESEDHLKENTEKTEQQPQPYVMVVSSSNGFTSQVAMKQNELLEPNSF
# Sequence of SPIB (Q01892 whole entry): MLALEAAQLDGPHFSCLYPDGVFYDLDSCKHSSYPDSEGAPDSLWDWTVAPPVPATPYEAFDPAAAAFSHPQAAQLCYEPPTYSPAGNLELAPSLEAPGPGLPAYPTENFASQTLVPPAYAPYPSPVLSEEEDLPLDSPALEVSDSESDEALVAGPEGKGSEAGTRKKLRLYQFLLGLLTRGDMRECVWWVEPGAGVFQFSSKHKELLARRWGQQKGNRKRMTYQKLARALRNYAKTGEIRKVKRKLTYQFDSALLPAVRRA
# Sequence of ETV5 (P41161 whole entry): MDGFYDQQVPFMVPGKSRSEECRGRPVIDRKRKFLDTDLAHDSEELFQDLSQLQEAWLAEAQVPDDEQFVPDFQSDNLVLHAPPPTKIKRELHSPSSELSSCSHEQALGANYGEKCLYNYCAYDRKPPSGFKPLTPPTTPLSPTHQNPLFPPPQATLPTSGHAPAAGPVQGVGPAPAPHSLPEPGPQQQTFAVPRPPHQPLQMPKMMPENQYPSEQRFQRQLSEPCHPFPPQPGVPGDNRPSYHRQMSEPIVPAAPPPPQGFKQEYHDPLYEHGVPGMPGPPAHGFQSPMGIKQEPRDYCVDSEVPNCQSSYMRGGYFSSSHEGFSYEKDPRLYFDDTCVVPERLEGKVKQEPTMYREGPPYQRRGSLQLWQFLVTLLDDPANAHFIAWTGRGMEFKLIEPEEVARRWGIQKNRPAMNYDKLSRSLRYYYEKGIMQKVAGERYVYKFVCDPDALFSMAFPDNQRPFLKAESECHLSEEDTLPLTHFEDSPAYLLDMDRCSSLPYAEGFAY
# Sequence of ELF4 (Q99607 whole entry): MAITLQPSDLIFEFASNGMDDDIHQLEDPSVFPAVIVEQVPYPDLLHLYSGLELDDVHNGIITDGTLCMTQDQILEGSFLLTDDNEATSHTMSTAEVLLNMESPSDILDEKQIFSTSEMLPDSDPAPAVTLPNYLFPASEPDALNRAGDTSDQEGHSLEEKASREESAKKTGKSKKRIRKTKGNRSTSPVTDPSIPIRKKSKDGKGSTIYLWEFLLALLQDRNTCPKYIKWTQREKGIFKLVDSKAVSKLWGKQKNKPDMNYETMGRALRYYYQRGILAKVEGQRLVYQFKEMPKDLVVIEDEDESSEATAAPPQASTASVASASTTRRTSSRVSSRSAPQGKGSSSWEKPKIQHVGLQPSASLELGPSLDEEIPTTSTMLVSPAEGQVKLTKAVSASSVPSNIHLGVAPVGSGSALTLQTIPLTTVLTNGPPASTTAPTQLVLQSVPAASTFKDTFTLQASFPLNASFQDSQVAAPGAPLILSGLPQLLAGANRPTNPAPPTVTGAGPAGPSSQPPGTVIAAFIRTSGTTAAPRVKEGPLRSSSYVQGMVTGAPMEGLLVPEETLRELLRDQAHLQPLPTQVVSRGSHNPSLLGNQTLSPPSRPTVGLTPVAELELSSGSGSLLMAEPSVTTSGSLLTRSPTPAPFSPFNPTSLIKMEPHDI
sequence,measurement,setting,value
AACCCT,binding signal,FLI1,"1.31 fold enrichment (6-mer frequency, TF over GST control)"
same,binding signal,ELK1,"1.4 fold enrichment (6-mer frequency, TF over GST control)"
same,binding signal,GABPA,"1.29 fold enrichment (6-mer frequency, TF over GST control)"
same,binding signal,ERG,"1.23 fold enrichment (6-mer frequency, TF over GST control)"
same,binding signal,ELF1,"1.35 fold enrichment (6-mer frequency, TF over GST control)"
same,binding signal,EHF,"1.18 fold enrichment (6-mer frequency, TF over GST control)"
same,binding signal,SPI1,"1.32 fold enrichment (6-mer frequency, TF over GST control)"
same,binding signal,SPIB,"1.29 fold enrichment (6-mer frequency, TF over GST control)"
same,binding signal,ELK3,"1.5 fold enrichment (6-mer frequency, TF over GST control)"
same,binding signal,FEV,"1.29 fold enrichment (6-mer frequency, TF over GST control)"
same,binding signal,ETV5,"1.31 fold enrichment (6-mer frequency, TF over GST control)"
same,binding signal,HSF1,"1.24 fold enrichment (6-mer frequency, TF over GST control)"
same,binding signal,SPIC,"1.18 fold enrichment (6-mer frequency, TF over GST control)"
same,binding signal,ELF4,"1.34 fold enrichment (6-mer frequency, TF over GST control)"
same,binding signal,ELK4,"1.24 fold enrichment (6-mer frequency, TF over GST control)"
same,binding signal,ETV2,"1.2 fold enrichment (6-mer frequency, TF over GST control)"
same,binding signal,ELF3,"1.33 fold enrichment (6-mer frequency, TF over GST control)"
same,binding signal,CRX,"1.39 fold enrichment (6-mer frequency, TF over GST control)"
same,binding signal,ETV1,"1.38 fold enrichment (6-mer frequency, TF over GST control)"
